The target in assay [1] is Lysosomal acid glucosylceramidase (Homo sapiens) (UniProt P04062). Description: Glucocerebrosidase-p2 (AID 348; in the data active = potency below about 10 µM; also: potency is read from the fitted curve at half-maximal effect). Conditions: purified GBA, blue fluorogenic substrate, 40 min. In a few lines:
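Normal human glucocerebrosidase (0.2 nM) with blue fluorogenic substrate (80 uM final) in citrate/phosphate pH 5.9 with 10mM sodium taurocholate, 0.01% tween-20; 40 min RT, NaOH/glycine stop; fluorescence Ex 365/Em 440; AC50 from a titration from 0.6 nM upwards.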

The nature of assay [2]: AP1 Signaling Pathway (AID 357; active = well fitted curve in either direction with a large enough effect, not every such curve was filed as active;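 also: ME-180 reporter cells stimulated with EGF at its EC50 level; % is scaled to controls: 0 for no effect and ±100 for the full control effect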). As to conditions: ME-180 AP-1-bla reporter, EGF-induced, beta-lactamase ratio, 5 h; at 7.69 µM (top of the series) unless noted. Put shortly: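 A ratiometric CCF4 readout (405 nm excitation; 460 and 530 nm emission) quantified AP-1-driven beta-lactamase in ME-180 cells after 5 h with compound and EC50 EGF; AC50 values were derived for activators and inhibitors.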

For assay [3], the target named is Cytochrome P450 1A2 (Homo sapiens) (UniProt P05177). Nature of the assay: p450-cyp1a2 (AID 410; calls by dose curve; also: potency is read from the fitted curve at half-maximal effect). As to conditions: recombinant CYP1A2, luciferin-ME demethylation, luminescence; series mostly up to 57 µM. In a few lines:
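Luminescent demethylation readout: Luciferin-ME (100uM, equal to Km) turned over by 20nM CYP1A2 for 60 min at room temperature after NADPH regeneration addition, following 10 min compound preincubation. Normalization used 57 uM furafylline as full inhibition.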

Assay [4] can be described thus: NFAT Signaling Pathway (AID 444; active = well fitted curve in either direction with a large enough effect, not every such curve was filed as active;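 also: carbachol stimulus at about its EC50 of 1 µM final; % is scaled to controls: 0 for no effect and ±100 for the full control effect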). Conditions: Jurkat NFAT-bla M1, carbachol, beta-lactamase ratio, 5 h; at 7.69 µM (top of the series) unless noted. Put shortly:
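Jurkat cells carrying an NFAT-driven β-lactamase reporter and co-transfected muscarinic M1 receptor were treated with compound plus carbachol (1 uM final, an EC50 level) for 5 h at 37 °C. CCF4 loading followed for 1 h at RT; 460/530 nm ratio gave %activity.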

A short description of assay [5]: Stat Signaling Pathway (AID 446; active = well fitted curve in either direction with a large enough effect, not every such curve was filed as active;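 also: ME-180 cervical cancer cells given 40 pM IL-6 alongside compound; SIE-controlled beta-lactamase reporter measured as 460/530 nm FRET emission ratio; % is scaled to controls: 0 for no effect and ±100 for the full control effect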). As to conditions: ME-180 (cervical carcinoma) SIE beta-lactamase reporter, IL-6 stimulated, 5 h; at 7.69 µM (top of the series) unless noted. Put shortly:
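Emission at 460 and 530 nm (excitation 405 nm) reports SIE-controlled beta-lactamase in ME-180 cells. Cells received compound with 40 pM IL-6 for 5 hrs at 37 C; data scaled between 300 pM IL-6 and 125 nM JAK-inhibitor controls.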

Assay [6] deals with Glucocorticoid receptor (Homo sapiens) (UniProt P04150). Description: GR-GFP Redistribution (AID 450;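 active = compounds whose dose series gives a full or clear partial fitted curve of increased nuclear translocation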; also: potency is read from the fitted curve at half-maximal effect). Conditions: U2OS GR-GFP nuclear translocation, laser cytometry, 2 h.
Assay [7] shares this target. Nature of the assay: GR-EFC Redistribution (AID 451; calls by dose curve; also: potency is read from the fitted curve at half-maximal effect). As to conditions: CHO-K1 GR-EFC translocation, beta-gal luminescence, 2 h. Put shortly:
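CHO-K1 cells stably expressing nuclear-localized β-gal enzyme acceptor and GR fused C-terminally to the enzyme donor fragment; ligand-driven nuclear translocation restores β-gal by complementation. Compounds titrated up to 46 uM final, 2 h at 37 °C; luminescence read.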

The target in assay [8] is Mitogen-activated protein kinase 10 (Mus musculus) (UniProt Q61831). Nature of the assay: JNK3 AlphaScreen Assay (AID 530; active = well fitted curve in either direction with a large enough effect, not every such curve was filed as active;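 also: kinase came from lysate of stimulated human HepG2 cells; signal reports phosphorylation of biotinylated GST-cJun 1-79 at Ser73 with 10 µM ATP; % is scaled to controls: 0 for no effect and ±100 for the full control effect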). Conditions: JNK3 lysate, c-Jun phosphorylation; series mostly up to 57.1 µM. In a few lines:
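Phosphorylation of biotinylated GST-cJun(1-79) at Ser73 is measured by AlphaScreen proximity luminescence. Enzyme is JNK3 in HepG2 lysates activated with interleukin-1beta and tumor necrosis factor alpha; ATP is 10 uM final.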
(Bead proximity is the source of the signal in Alpha formats.)

Assay [9] concerns the target 3',5'-cyclic-AMP phosphodiesterase 4B (Homo sapiens) (UniProt Q07343). Description: qHTS Assay for Inhibitors of PDE-IV (AID 607; active = well fitted activation curve with a large enough effect in the main read-out, with a control signal flat, not every such curve was filed as active; also: % of control where 0% means no effect). As to conditions: HEK293 ACTOne CNG channel cells, membrane potential fluorescence; series mostly up to 22.9 µM. Put shortly:
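The readout is membrane depolarisation from a cAMP-sensing CNG channel, detected with a potential dye at ex 535/em 590. Cells were HEK293-derived (endogenous PDE-IV) at 1000 cells/well, titrated up to 22.9 uM final.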

In assay [10] the target is Cytochrome P450 3A4 (Homo sapiens) (UniProt P08684). Nature of the assay: qHTS Assay for Activators of Cytochrome P450 3A4 (AID 885). Also: nearly all actives have a fitted effect of over 65% in size. Also: potency is read from the fitted curve at half-maximal effect. As to conditions: recombinant CYP3A4, Luciferin-PPXE luminescence, 60 min; series mostly up to 57.1 µM. In a few lines: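 Activators are scored by enhanced luminescence from CYP3A4 conversion of luciferin-PPXE (25uM, equal to KM) to luciferin, after 60 min at RT with an NADPH-regenerating system.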
(In general: qHTS replaces the single test concentration by a dilution series.)

In assay [11] the target is Dual specificity protein kinase CLK4 (Homo sapiens) (UniProt Q9HAZ1). Description: qHTS Assay for Inhibitors of CDC-like Kinase 4 (Kinase-Glo Assay) (AID 1770). Also: nearly all actives have a fitted effect of over 65% in size. Also: potency is read from the fitted curve at half-maximal effect. Conditions: recombinant Clk4, Kinase-Glo ATP depletion luminescence; series mostly up to 66.7 µM. In a few lines:
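25 nM Clk4 with 100 uM RS repeat peptide and 1 uM ATP (final) in Tris pH7.5, 10 mM MgCl2, 4.5 h at room temperature. Remaining ATP measured by Kinase-Glo luciferase luminescence.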

Assay [12] shares this target. Nature of the assay: qHTS Assay for Inhibitors of CDC-like Kinase 4 (ADP-Glo Assay) (AID 1771). Also: nearly all actives have a fitted effect of over 70% in size. Also: potency is read from the fitted curve at half-maximal effect. As to conditions: recombinant CLK4, ADP-Glo luminescence; series mostly up to 80 µM. In a few lines:
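ADP production was read by ADP-Glo luminescence after residual ATP depletion, following 1 h room-temperature reaction of 25 nM Clk4, 1 uM ATP and 100 uM RS peptide with MgCl2, EGTA, DTT and Triton X-100.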

Assay [13] has the same target. Nature of the assay: qHTS Assay for Inhibitors of CDC-like Kinase 4 (ADP-FP Assay) (AID 1795). Also: nearly all actives have a fitted effect of over 60% in size. Also: potency is read from the fitted curve at half-maximal effect. As to conditions: Transcreener ADP fluorescence polarization; series mostly up to 50 µM. In a few lines:
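Recombinant Clk4 (6.25 nM) phosphorylated 100 uM RS repeat peptide with 1 uM ATP in 25 mM Tris pH 7.5, 10 mM MgCl2, 0.5 mM EGTA, 2.5 mM DTT, 0.01% Triton X-100 for 1 h. ADP was detected by Transcreener ADP2 competitive fluorescence polarization after 30 min at room temperature.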

Assay [14] deals with Ubiquitin carboxyl-terminal hydrolase 1 (Homo sapiens) (UniProt O94782). Nature of the assay: Inhibitors of USP1/UAF1: Pilot qHTS (AID 504865).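 Also: rhodamine fluorescence freed from ubiquitin-rhodamine substrate followed over time; top concentration of the series differs between compounds; % is scaled to controls: 0 for no effect and ±100 for the full control effect; nearly all actives have a fitted effect of over 35% in size.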 Conditions: purified USP1/UAF1, Ub-rhodamine cleavage fluorescence; series mostly up to 54.9 µM. Put shortly:
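USP1/UAF1 complex at 1 nM preincubated 15 min at room temperature with compound, then Ub-Rho substrate added at 150 nM final. Fluorescence (480/540 nm) read kinetically in 50 mM HEPES pH 7.8, 0.5 mM EDTA, 1 mM TCEP, 0.1 mg/ml BSA, 0.01% Tween-20.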

Assay [15] is described as follows: Primary qHTS for small molecule stabilizers of the endoplasmic reticulum resident proteome: Secreted ER Calcium Modulated Protein (SERCaMP) assay (AID 1508630). Also: % is scaled to controls: 0 for no effect and ±100 for the full control effect. Conditions: SH-SY5Y GLuc-SERCaMP (Gaussia luciferase released on ER calcium loss) secretion, thapsigargin, luminescence; series mostly up to 38.4 µM. Put shortly:
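The SH-SY5Y reporter protocol was run at 3 concentrations up to 38.3 uM (primary) or 11 concentrations (follow-up): 16 h compound, 100 nM thapsigargin for 4 h, then extracellular luciferase luminescence.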

The target of assay [16] is Cytochrome P450 3A4 (Homo sapiens) (UniProt P08684). Nature of the assay: qHTS Assay for Inhibitors and Substrates of Cytochrome P450 3A4 (AID 884). Also: nearly all actives have a fitted effect of over 50% in size. Also: potency is read from the fitted curve at half-maximal effect. Conditions: recombinant CYP3A4, Luciferin-PPXE luminescence; series mostly up to 57.1 µM. In a few lines:
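Luminescent readout of luciferin produced by CYP3A4 (20 nM) dealkylation of Luciferin-PPXE, 25 uM (its KM). NADPH-driven reaction ran 60 min at RT after 10 min compound preincubation; data scaled to 57 uM ketoconazole as 100% inhibition.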

The target of assay [17] is Cytochrome P450 2C19 (Homo sapiens) (UniProt P33261). Nature of the assay: qHTS Assay for Inhibitors and Substrates of Cytochrome P450 2C19 (AID 899). Also: % is scaled to controls: 0 for no effect and ±100 for the full control effect; nearly all actives have a fitted effect of over 60% in size. Conditions: recombinant CYP2C19, luciferin-H EGE luminescence; series mostly up to 57.1 µM. Put shortly: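 NADPH-dependent conversion of Luciferin-H EGE (10uM, at KM) by 5nM enzyme in 50mM KPO4, 60 min at 37C following 10 min compound preincubation. Stopped with luciferin detection buffer; luminescence read after 20 min.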

The results in this text go back to PubChem BioAssay (NCATS).

Unmarked numbers belong to inactive results. Inconclusive results are not listed. Activity calls are given as the source filed them. Unless noted, calls follow the shape of the dose curve; as a rule, active = well fitted curve in the direction sought with a large enough effect; inconclusive = small, poorly fitted or top-dose-only effect, or another doubt; inactive = no such curve, though single readings can be large; an effect the other way counts as inactive or inconclusive.

Glucocorticoid receptor (Homo sapiens), sequence (P04150 whole entry, looked up): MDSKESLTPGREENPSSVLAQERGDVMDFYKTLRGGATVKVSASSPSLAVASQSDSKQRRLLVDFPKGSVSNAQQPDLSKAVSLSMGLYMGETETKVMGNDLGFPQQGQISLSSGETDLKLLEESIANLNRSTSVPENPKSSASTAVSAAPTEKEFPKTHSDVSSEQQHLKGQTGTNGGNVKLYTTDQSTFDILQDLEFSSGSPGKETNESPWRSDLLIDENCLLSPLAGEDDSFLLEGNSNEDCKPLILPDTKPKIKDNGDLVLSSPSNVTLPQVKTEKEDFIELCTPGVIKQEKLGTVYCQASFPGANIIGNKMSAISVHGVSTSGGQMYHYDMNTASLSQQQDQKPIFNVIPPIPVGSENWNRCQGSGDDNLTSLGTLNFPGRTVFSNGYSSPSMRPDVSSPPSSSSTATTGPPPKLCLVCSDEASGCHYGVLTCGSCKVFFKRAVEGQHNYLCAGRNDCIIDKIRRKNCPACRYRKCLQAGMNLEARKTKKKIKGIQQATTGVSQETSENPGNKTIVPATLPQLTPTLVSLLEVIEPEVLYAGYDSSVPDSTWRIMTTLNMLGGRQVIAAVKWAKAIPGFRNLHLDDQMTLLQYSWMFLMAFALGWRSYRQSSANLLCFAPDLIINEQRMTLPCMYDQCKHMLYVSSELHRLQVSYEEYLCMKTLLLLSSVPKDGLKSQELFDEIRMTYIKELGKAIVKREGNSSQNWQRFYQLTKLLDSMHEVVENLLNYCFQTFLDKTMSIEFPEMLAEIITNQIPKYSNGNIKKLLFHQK
Cytochrome P450 3A4 (Homo sapiens), sequence (P08684 whole entry, looked up): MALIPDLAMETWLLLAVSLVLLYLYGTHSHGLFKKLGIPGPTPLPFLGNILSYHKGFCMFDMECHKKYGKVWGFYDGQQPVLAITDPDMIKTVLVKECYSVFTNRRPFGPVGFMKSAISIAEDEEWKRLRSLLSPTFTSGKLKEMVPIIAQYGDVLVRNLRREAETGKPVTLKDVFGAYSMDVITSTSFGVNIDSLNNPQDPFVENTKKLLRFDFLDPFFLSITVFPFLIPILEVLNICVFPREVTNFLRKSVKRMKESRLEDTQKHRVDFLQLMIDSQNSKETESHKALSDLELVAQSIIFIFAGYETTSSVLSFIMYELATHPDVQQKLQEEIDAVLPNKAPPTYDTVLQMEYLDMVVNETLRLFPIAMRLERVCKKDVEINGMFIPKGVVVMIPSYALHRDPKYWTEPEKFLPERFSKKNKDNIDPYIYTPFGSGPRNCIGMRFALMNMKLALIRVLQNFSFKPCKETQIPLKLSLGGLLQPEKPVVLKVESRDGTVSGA
Cytochrome P450 1A2 (Homo sapiens), sequence (P05177 whole entry, looked up): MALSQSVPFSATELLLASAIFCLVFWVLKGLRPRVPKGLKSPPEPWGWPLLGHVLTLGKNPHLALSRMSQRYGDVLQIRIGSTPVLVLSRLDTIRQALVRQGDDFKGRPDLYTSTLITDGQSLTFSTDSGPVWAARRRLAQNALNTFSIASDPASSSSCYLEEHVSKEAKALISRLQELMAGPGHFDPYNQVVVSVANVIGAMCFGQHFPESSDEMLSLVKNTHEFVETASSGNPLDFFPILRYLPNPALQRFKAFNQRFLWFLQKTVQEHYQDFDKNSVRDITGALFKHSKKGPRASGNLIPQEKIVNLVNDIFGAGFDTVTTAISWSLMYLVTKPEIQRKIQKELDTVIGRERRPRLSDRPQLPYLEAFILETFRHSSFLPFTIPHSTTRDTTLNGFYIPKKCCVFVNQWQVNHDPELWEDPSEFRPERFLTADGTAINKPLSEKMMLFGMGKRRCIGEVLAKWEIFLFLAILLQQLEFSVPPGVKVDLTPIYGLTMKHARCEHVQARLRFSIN
Lysosomal acid glucosylceramidase (Homo sapiens), sequence (P04062 whole entry, looked up): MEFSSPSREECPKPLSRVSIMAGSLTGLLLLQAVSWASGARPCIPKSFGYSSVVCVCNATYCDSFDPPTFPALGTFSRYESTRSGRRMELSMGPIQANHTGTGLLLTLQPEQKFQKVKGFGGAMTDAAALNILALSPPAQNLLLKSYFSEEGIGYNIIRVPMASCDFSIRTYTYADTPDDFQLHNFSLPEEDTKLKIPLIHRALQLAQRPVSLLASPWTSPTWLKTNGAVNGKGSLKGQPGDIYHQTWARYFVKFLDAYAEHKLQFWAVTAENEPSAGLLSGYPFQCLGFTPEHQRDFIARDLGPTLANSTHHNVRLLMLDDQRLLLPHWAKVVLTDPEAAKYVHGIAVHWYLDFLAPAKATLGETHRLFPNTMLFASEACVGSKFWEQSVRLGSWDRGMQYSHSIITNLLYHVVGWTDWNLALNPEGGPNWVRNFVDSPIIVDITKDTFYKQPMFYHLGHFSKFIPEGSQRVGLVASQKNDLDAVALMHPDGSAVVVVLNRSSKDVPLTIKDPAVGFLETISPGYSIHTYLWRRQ
3',5'-cyclic-AMP phosphodiesterase 4B (Homo sapiens), sequence (Q07343 whole entry, looked up): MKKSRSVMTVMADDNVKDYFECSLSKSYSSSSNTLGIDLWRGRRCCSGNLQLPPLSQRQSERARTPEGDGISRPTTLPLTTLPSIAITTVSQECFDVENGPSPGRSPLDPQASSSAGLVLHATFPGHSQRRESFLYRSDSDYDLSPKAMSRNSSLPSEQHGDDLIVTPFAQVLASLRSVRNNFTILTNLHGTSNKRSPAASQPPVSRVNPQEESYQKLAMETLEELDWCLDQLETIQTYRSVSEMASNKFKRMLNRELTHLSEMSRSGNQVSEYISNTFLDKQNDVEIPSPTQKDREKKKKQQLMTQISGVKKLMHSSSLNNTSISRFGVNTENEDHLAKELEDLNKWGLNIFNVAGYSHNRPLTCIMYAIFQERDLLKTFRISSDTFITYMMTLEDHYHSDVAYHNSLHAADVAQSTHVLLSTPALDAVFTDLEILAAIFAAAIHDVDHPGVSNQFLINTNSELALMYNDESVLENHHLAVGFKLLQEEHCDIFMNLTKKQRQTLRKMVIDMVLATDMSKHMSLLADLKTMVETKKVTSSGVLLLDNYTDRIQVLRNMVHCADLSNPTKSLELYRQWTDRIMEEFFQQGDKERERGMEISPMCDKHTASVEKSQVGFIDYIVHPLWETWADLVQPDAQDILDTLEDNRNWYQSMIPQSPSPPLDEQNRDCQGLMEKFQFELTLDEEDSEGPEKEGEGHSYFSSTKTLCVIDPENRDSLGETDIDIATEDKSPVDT
Dual specificity protein kinase CLK4 (Homo sapiens), sequence (Q9HAZ1 whole entry, looked up): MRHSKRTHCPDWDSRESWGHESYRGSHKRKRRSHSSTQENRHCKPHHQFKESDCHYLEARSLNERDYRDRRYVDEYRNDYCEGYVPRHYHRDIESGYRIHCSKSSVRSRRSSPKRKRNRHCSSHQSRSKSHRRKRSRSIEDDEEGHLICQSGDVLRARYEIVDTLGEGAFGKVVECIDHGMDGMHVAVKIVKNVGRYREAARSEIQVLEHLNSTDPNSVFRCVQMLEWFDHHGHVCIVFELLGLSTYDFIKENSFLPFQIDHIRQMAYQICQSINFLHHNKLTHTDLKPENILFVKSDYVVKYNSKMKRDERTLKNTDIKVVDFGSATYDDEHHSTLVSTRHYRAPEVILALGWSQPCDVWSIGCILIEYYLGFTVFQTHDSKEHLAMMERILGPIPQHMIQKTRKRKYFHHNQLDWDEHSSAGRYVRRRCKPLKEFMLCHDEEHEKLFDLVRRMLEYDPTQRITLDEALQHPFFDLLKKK
Ubiquitin carboxyl-terminal hydrolase 1 (Homo sapiens), sequence (O94782 whole entry, looked up): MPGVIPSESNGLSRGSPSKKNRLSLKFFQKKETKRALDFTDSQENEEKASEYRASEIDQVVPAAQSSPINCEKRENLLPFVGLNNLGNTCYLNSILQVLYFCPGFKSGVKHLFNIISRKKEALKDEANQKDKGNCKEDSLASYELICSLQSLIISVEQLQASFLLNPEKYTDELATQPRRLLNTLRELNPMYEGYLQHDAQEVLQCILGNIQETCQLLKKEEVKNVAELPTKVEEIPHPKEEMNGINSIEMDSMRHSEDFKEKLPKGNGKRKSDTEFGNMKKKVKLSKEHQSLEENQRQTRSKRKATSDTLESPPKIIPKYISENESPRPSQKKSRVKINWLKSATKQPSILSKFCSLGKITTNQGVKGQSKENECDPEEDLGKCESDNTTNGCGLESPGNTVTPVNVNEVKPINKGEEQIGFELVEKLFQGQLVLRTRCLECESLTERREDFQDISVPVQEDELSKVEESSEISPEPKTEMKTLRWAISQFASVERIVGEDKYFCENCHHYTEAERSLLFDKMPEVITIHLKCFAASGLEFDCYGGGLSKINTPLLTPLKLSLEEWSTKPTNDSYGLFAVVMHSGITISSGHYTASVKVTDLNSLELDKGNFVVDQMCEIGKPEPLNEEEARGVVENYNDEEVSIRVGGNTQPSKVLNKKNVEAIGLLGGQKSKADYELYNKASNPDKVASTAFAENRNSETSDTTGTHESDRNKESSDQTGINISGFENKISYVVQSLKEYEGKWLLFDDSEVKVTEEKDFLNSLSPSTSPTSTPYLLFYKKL
Cytochrome P450 2C19 (Homo sapiens), sequence (P33261 whole entry, looked up): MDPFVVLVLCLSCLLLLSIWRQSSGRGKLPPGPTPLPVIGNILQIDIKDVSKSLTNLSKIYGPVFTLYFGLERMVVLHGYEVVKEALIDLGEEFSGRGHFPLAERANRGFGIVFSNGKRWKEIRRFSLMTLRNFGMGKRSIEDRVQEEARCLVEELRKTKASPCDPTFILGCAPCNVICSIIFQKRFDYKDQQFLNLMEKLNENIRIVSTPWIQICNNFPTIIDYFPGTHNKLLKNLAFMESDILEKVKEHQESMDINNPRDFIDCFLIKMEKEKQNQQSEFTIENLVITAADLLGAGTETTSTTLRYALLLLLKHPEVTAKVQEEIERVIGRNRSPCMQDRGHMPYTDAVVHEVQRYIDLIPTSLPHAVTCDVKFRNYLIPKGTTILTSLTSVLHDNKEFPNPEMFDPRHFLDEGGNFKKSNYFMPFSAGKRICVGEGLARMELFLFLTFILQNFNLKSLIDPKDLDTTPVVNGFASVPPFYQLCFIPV

`COCCn1c(=O)c(C)nc2cncnc21`: the Potency in assay [1] was above 11.4 µM; in assay [3] it was 15.8 µM (active); in assay [6], above 9.22 µM; in [7], above 46 µM. Besides, the activity change, negative = inhibition in assay [2] was -8.48%; in assay [4], 3.43%. In addition, the activity, negative = inhibition in assay [5] was -7.75%. Further, the Potency entry in assay [8], in assay [9], in [10], in assay [11], in [12] and in assay [13] was “inactive” throughout. In addition, in [14], the Potency entry is “inactive”. For the same compound, the result in assay [15] was inactive.

With `Cc1cnc(CNc2cc(-c3ccccc3C(F)(F)F)ncn2)cn1`, the Potency is above 11.4 µM in assay [1]; 25.1 µM (active) in assay [3]; above 46 µM in assay [6]; above 46 µM in [7]; 6.31 µM (active) in assay [10]. For the same compound, the figures for the activity change, negative = inhibition in [2] and in [4] were 3.5% and 10.7%, respectively. In [5], the activity, negative = inhibition is 8.02%. The Potency entry in assay [8], in assay [9], in assay [16], in assay [11], in assay [12] and in assay [13] was “inactive” throughout. Besides, the Potency result in assay [14] was “inactive”. Besides, the outcome in [15] was inactive.

`COc1ccccc1CNc1ncncc1-c1ccc(C(=O)N(C)C)cc1`: the Potency in assay [1] was above 11.4 µM; in [3], 12.6 µM (active); in [6] it was above 46 µM; in assay [7], above 46 µM; in assay [16] it was 2.51 µM (active); in assay [11], 12.6 µM (active). For the same compound, the Potency in [12] is 14.1 µM (active); in [13], 12.6 µM (active). The results for the activity change, negative = inhibition in assay [2] and in assay [4] were -10.9% and 1.11%, respectively. In addition, the activity, negative = inhibition in [5] is 9.05%. The Potency entry in [8], in [9], in [10] and in [14] was “inactive” each time. For the same compound, the outcome in assay [15] was inactive.

As for `COCCn1c(=O)c(-c2cccc(C#N)c2)nc2cnc(Oc3ccc(OC)cc3)nc21`, the Potency in [1] was above 11.4 µM; in assay [3], 12.6 µM (active); in [6] it was above 9.22 µM; in assay [7], above 46 µM; in assay [16], 2.51 µM (active). Besides, the activity change, negative = inhibition in [2] was -21.9%; in assay [4], 7%. Also, the activity, negative = inhibition in [5] was -15%. Besides, the Potency entry in [8], in assay [9], in [10], in [11], in assay [12] and in assay [13] was “inactive” throughout. In assay [14], the Potency entry was “inactive”. In [15], the result was inactive.

For the compound `COc1ncc2nc(-c3cn(C)c4ccccc34)c(=O)n(C)c2n1`, the Potency in [1] was above 11.4 µM; in assay [3], 1 µM (active); in [6] it was above 9.22 µM; in assay [7], above 46 µM; in [16], 5.01 µM (active). In addition, the activity change, negative = inhibition is 4.21% in assay [2] and 11.4% in assay [4]. In addition, in assay [5], the activity, negative = inhibition was 7.15%. Besides, the Potency entry in assay [8], in [9], in [10], in assay [17], in [11] and in assay [12] was “inactive” in each case. Besides, the Potency entry in assay [13] and in assay [14] was “inactive” in each case. In addition, the outcome in assay [15] was inactive.
